In the library only some 4.7% were active in any assay of this set; here they are far more common.
D1 potentiator: potentiators of human D1 dopamine receptor; P21728; HEK293 TREx D1 cells, calcium flux, dopamine EC20 potentiation; potentiation, % at 10 µM; 0.036% of 360,000 active; AID 504651; in the data active means potentiation above about 30%
Target sequence (P21728 whole entry, looked up): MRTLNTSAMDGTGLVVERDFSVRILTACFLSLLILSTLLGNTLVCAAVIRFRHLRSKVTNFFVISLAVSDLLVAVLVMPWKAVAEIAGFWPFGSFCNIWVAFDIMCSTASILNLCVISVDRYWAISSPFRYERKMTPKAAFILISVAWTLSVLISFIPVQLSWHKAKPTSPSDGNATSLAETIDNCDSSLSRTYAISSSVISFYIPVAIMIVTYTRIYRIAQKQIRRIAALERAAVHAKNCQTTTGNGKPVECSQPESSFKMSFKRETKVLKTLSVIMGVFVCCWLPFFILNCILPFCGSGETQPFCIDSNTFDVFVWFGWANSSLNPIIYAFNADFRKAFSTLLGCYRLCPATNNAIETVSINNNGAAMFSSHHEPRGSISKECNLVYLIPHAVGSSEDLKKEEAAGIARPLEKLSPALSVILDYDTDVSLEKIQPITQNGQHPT
TRHR PAM: allosteric enhancers of human TRH receptor. enhancement, % at 2 µM. AID 493056. P34981. TRHR cells, fluo-8 calcium fluorescence, EC20 TRH enhancement. 0.66% of 360,000 active; in the data active means enhancement above about 30%
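TRHR-expressing cells loaded with fluo-8 calcium dye were read kinetically (ex 480/em 530) during compound addition, then stimulated with an EC20 of TRH (10 nM final). Enhancement of the Gq-mediated intracellular calcium response was scored.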
D1 ag: human D1 receptor agonism; P21728; HEK293 T-REx D1 cells, calcium flux, agonist mode; activation, % at 2 µM; 1% of 360,000 active; AID 504660
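Tetracycline-induced HEK293 TREx D1 cells, force-coupled to calcium signalling, were dye-loaded with a no-wash calcium kit. Compound was pin-added after a 10 s baseline. Fluorescence was read kinetically at 1 cycle/s for 180 s, with calcium rises flagged as agonism.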
TRHR agonist: activates the human TRH receptor | activation, % at 2 µM | TRHR cells, calcium flux fluo-8, FDSS agonist mode | P34981 | 0.18% of 360,000 active | AID 493084
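In this calcium-flux screen, cells bearing human TRHR are dye-loaded with fluo-8, baselined for 10 cycles, then exposed to library compounds; positive kinetic calcium responses during the agonist phase mark hits, with TRH as control.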
D1 antagonist: blocks dopamine activation of the human D1 receptor | 3.2% of 360,000 active | HEK293 TREx D1 cells, calcium flux, dopamine EC80; hits give low values | activity change, negative = inhibition, % at 10 µM | P21728 | AID 504652; in the data active means activity change below about -30%
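Calcium flux readout: force-coupled, inducible Hek293 Trex D1 line, cells induced overnight at 30 C with tetracycline, dye-loaded 30–90 min at RT. Antagonism scored against EC80 dopamine challenge given 180 s after compound.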
A number is an active result. Unless noted, no stated cut-off is given here; in the data, active means activation above about 30%; inactive means the rest.

What do the screens show for `O=C(Nc1ccc(S(=O)(=O)N2CCCCCC2)cc1)c1ccco1`?
D1 potentiator: inactive; TRHR PAM: inactive; D1 ag: inactive; TRHR agonist: inactive; D1 antagonist: inactive

What do the screens show for `CCC/C(=N\NC(=O)c1csc(C)c1C)c1cccs1`?
D1 potentiator: inactive; TRHR PAM: 35; D1 ag: inactive; TRHR agonist: inactive; D1 antagonist: inactive

What do the screens show for `COc1ccc(C2N3CC4(C)CN2CC(C)(C3)C4O)cc1OC` (stereo unspecified)?
D1 potentiator: inactive; TRHR PAM: 31; D1 ag: inactive; TRHR agonist: inactive; D1 antagonist: inactive

Results for O=C(NC1CCCCC1)c1cc2c(Cl)nc3ccccc3c2s1 ?
D1 potentiator: inactive; TRHR PAM: inactive; D1 ag: inactive; TRHR agonist: inactive; D1 antagonist: inactive

How did Cc1cc2cc(CN(Cc3cccs3)C(c3nnnn3C(C)(C)C)C(C)C)c3nnnn3c2cc1C (stereo unspecified) do in these assays?
D1 potentiator: inactive; TRHR PAM: inactive; D1 ag: inactive; TRHR agonist: inactive; D1 antagonist: inactive

How did CCOc1ccc(C2=Nn3c(nnc3-c3ccco3)SC2)cc1 do in these assays?
D1 potentiator: inactive; TRHR PAM: inactive; D1 ag: inactive; TRHR agonist: inactive; D1 antagonist: -31

How did Cc1ccc(S(=O)(=O)NCC(=O)NC2CCCCCC2)cc1 do in these assays?
D1 potentiator: inactive; TRHR PAM: 33.5; D1 ag: inactive; TRHR agonist: inactive; D1 antagonist: inactive

What do the screens show for `CCc1nc(N2CCC3(CC2)OCCO3)c2nnn(Cc3ccccc3)c2n1`?
D1 potentiator: inactive; TRHR PAM: 37.1; D1 ag: inactive; TRHR agonist: inactive; D1 antagonist: inactive

Results for Brc1cccc(CNCCSc2nnnn2-c2ccccc2)c1 ?
D1 potentiator: inactive; TRHR PAM: inactive; D1 ag: inactive; TRHR agonist: inactive; D1 antagonist: inactive

Results for Cc1cc(C(=O)CSc2cccc[n+]2[O-])c(C)n1-c1ccc(OC(F)F)cc1 ?
D1 potentiator: inactive; TRHR PAM: inactive; D1 ag: inactive; TRHR agonist: inactive; D1 antagonist: -40

How did COc1ccc(C(=O)CN2CCN(S(=O)(=O)c3ccc(F)cc3)CC2)cc1 do in these assays?
D1 potentiator: inactive; TRHR PAM: inactive; D1 ag: inactive; TRHR agonist: inactive; D1 antagonist: -30

How did CCOc1ccc(OCc2ccc(C(=O)N3CCCC(C)C3)cc2)cc1 (stereo unspecified) do in these assays?
D1 potentiator: inactive; TRHR PAM: inactive; D1 ag: inactive; TRHR agonist: inactive; D1 antagonist: -30

Results for Cc1cc(C)c(NC(=O)Nc2ccc3snnc3c2)c(C)c1 ?
D1 potentiator: inactive; TRHR PAM: inactive; D1 ag: inactive; TRHR agonist: inactive; D1 antagonist: inactive

What do the screens show for `Nc1c(C(=O)Nc2ccc3c(c2)OCCO3)nnn1Cc1ccccc1Cl`?
D1 potentiator: inactive; TRHR PAM: inactive; D1 ag: inactive; TRHR agonist: inactive; D1 antagonist: inactive

What do the screens show for `COc1cccc2cc(C(=O)N3CCN(c4cc(C)ccc4C)CC3)c(=O)oc12`?
D1 potentiator: inactive; TRHR PAM: inactive; D1 ag: inactive; TRHR agonist: inactive; D1 antagonist: inactive

How did COc1ccc(-n2ccnc(NCc3cccs3)c2=O)cc1OC do in these assays?
D1 potentiator: inactive; TRHR PAM: inactive; D1 ag: inactive; TRHR agonist: inactive; D1 antagonist: inactive

How did O=c1c2sc3ccccc3c2n(Cc2ccccc2F)c(=O)n1Cc1ccccc1 do in these assays?
D1 potentiator: inactive; TRHR PAM: inactive; D1 ag: inactive; TRHR agonist: inactive; D1 antagonist: inactive

What do the screens show for `N/C(=N\N=C/c1ccc(Br)cc1)N/N=C\c1ccc(Br)cc1`?
D1 potentiator: inactive; TRHR PAM: inactive; D1 ag: inactive; TRHR agonist: inactive; D1 antagonist: inactive

Results for CCC(C)NS(=O)(=O)c1ccc(OCC(=O)Nc2ccc3c(c2)OCCO3)cc1 (stereo unspecified) ?
D1 potentiator: inactive; TRHR PAM: inactive; D1 ag: inactive; TRHR agonist: inactive; D1 antagonist: -43.3

How did Cc1ccc(S(=O)(=O)CC(=O)Nc2nc3c(C)cc(C)cc3s2)cc1 do in these assays?
D1 potentiator: inactive; TRHR PAM: inactive; D1 ag: inactive; TRHR agonist: inactive

Results for CCN(CC)S(=O)(=O)c1ccc(N2CCN(c3ccccc3O)CC2)nc1 ?
D1 potentiator: inactive; TRHR PAM: inactive; D1 ag: inactive; TRHR agonist: inactive; D1 antagonist: inactive

What do the screens show for `Cc1cccc(C)c1N1C(=O)CC(N(O)c2ccccc2)C1=O` (stereo unspecified)?
D1 potentiator: inactive; TRHR PAM: inactive; D1 ag: inactive; TRHR agonist: inactive; D1 antagonist: -31

What do the screens show for `CC(=O)OCc1cc(=O)n2nc(C3CCCCC3)sc2n1`?
D1 potentiator: inactive; TRHR PAM: inactive; D1 ag: inactive; TRHR agonist: inactive; D1 antagonist: inactive

Results for CCN(CC)CCCNC(=S)N1CCN(c2nc3ccccc3n2CC)CC1 ?
D1 potentiator: inactive; TRHR PAM: inactive; D1 ag: inactive; TRHR agonist: inactive; D1 antagonist: -34.8

Results for CCCCNC(=O)/C(C#N)=C/c1ccc(F)cc1F ?
D1 potentiator: inactive; TRHR PAM: inactive; D1 ag: inactive; TRHR agonist: inactive; D1 antagonist: -52

How did COc1ccc(NC(=O)C2CCN(c3ccc(Sc4ccc(C)cc4)nn3)CC2)cc1 do in these assays?
D1 potentiator: inactive; TRHR PAM: inactive; D1 ag: inactive; TRHR agonist: inactive; D1 antagonist: inactive

What do the screens show for `CSc1nc(NCc2ccco2)c2c3c(sc2n1)CN(C)CC3`?
D1 potentiator: inactive; TRHR PAM: inactive; D1 ag: inactive; TRHR agonist: inactive; D1 antagonist: -42.3

How did O=C(CN1CCN(Cc2ccccc2F)C1=O)NC1CCCC1 do in these assays?
D1 potentiator: inactive; TRHR PAM: inactive; D1 ag: inactive; TRHR agonist: inactive; D1 antagonist: -30

Results for CCc1ccc(-c2cc(C)no2)cc1S(=O)(=O)NCCc1ccc(OC)c(OC)c1 ?
D1 potentiator: inactive; TRHR PAM: inactive; D1 ag: inactive; TRHR agonist: inactive; D1 antagonist: -35.6

What do the screens show for `Cc1cccc(NC(=O)c2ccc(CN3CCN(Cc4ccccc4)CC3)cc2)c1`?
D1 potentiator: inactive; TRHR PAM: inactive; D1 ag: inactive; TRHR agonist: inactive; D1 antagonist: -37.4

How did O=C1C2C3C=CC(CC3)C2C(=O)N1c1cccc(Br)c1 (stereo unspecified) do in these assays?
D1 potentiator: inactive; TRHR PAM: inactive; D1 ag: inactive; TRHR agonist: inactive; D1 antagonist: -37

What do the screens show for `CC(=O)Nc1c(-c2cc(=O)oc3cc(C)ccc23)oc2ccccc12`?
D1 potentiator: inactive; TRHR PAM: inactive; D1 ag: inactive; TRHR agonist: inactive; D1 antagonist: inactive
